Among the data in PubChem BioAssay (EPA / NIEHS) are AC50 and outcome values, retold here.

Assay [1] in a line: CCTE_Shafer_MEA_dev_firing_rate_mean: CCTE's Neural Network Formation Assay for Mean Firing Rate, Shafer Lab (AID 2284031).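 Further: curve fitted for loss of firing so AC50 reflects decreased mean firing rate.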 The gist of the method:
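Extracellular spike frequency, AUC over DIV 5–12 recordings, in rat cortical neuron MEA cultures dosed from plating; loss direction vs DMSO.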

Assay [2] is described as follows: CCTE_Shafer_MEA_dev_per_burst_spike_percent: CCTE's Neural Network Formation Assay for Percent of Spikes in a Burst, Shafer Lab (AID 2284032).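 Further: fitted as a decrease in burst spike percentage below DMSO baseline.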 In a few lines: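 Value is trapezoidal AUC over recordings on days 5, 7, 9 and 12 of the well-mean fraction of spikes falling in single-electrode bursts; rat cortical cultures exposed continuously from plating, treatment renewed DIV 5 and 9, fitted downward against DMSO.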

The nature of assay [3]: CCTE_Shafer_MEA_dev_active_electrodes_number: CCTE's Neural Network Formation Assay for Number of Active Electrodes, Shafer Lab (AID 2284040; active means hit-call score of the fitted dose curve at least 0.9, where 1 is the maximum;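 further: potency for loss of active electrodes versus DMSO so lower counts are hits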). The gist of the method: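 Developing rat cortical networks on MEAs, exposed DIV 0–12. Value is the AUC of active-electrode counts (≥5 spikes/min) from days 5, 7, 9, 12, relative to DMSO.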
The nature of assay [4]: CCTE_Shafer_MEA_dev_burst_rate: CCTE's Neural Network Formation Assay for Burst Rate, Shafer Lab (AID 2284042). The gist of the method: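 Exposure ran continuously over 12 days of network development in rat cortical cultures, with compound refreshed during full media changes on DIV 5 and 9. Single-electrode bursts per recording time, well-mean over active electrodes, trapezoidal AUC across days 5–12, fitted downward relative to DMSO.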

Assay [5] in a line: CCTE_Shafer_MEA_dev_per_burst_interspike_interval: CCTE's Neural Network Formation Assay for Burst Interspike Interval, Shafer Lab (AID 2284044).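 Further: potency for a decrease of within-burst interspike interval below DMSO level.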 The gist of the method: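 Primary rat cortical neurons on 48-well MEA plates, exposed from day 0 through day 12, treatment renewed at DIV 5 and 9. Within-burst interspike interval recorded days 5, 7, 9, 12, well-averaged, summarised as AUC; negative fit versus DMSO.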

Assay [6] is described as follows: CCTE_Shafer_MEA_dev_burst_duration_mean: CCTE's Neural Network Formation Assay for Mean Burst Duration, Shafer Lab (AID 2284045). In a few lines: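 Network-formation assay in primary rat cortical neurons; treatment spans twelve days of development. Mean burst duration per well is integrated by trapezoidal AUC and fitted in the loss-of-signal direction against DMSO baseline.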

A short description of assay [7]: CCTE_Shafer_MEA_dev_interburst_interval_mean: CCTE's Neural Network Formation Assay for Mean Interburst Interval, Shafer Lab (AID 2284046).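 Further: well-mean interburst interval of bursting electrodes as AUC over four recording days; curve fitted for decrease in interburst interval relative to DMSO.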 The gist of the method:
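Primary rat cortical neurons on PEI-coated 48-well MEA plates (laminin added with cells at plating) (16 electrodes/well), exposed from plating day 0 with renewal at DIV 5 and 9. Mean inter-burst interval averaged over bursting electrodes, AUC across days 5, 7, 9, 12; DMSO baseline.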

Assay [8] can be described thus: CCTE_Shafer_MEA_dev_inter_network_spike_interval_mean: CCTE's Neural Network Formation Assay for Mean Inter-network Spike Interval, Shafer Lab (AID 2284047). The gist of the method:
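Mean time between consecutive network-spike peaks, recorded extracellularly (adaptive spike detection) on DIV 5, 7, 9 and 12, summarized as trapezoidal AUC. Rat cortical cultures on MEAs dosed continuously days 0–12, re-dosed at feeds; loss-of-signal fit relative to DMSO.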

The nature of assay [9]: CCTE_Shafer_MEA_dev_network_spike_number: CCTE's Neural Network Formation Assay for Number of Network Spikes, Shafer Lab (AID 2284048).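 Further: synchronized bursts across electrodes counted on days 5 7 9 12 and integrated as AUC.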 The gist of the method:
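Extracellular recordings from 16-electrode wells track network formation in rat cortical cultures under continuous treatment from plating. The endpoint is network spike number, expressed as AUC across DIV 5–12 relative to DMSO vehicle.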

Assay [10] is described as follows: CCTE_Shafer_MEA_dev_spike_duration_mean: CCTE's Neural Network Formation Assay for Mean Spike Duration, Shafer Lab (AID 2284051).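 Further: potency for a decrease in mean network spike duration versus DMSO.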 In a few lines: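 Spontaneous activity was recorded on days 5, 7, 9 and 12 from rat cortical cultures grown on microelectrode arrays and dosed continuously from day 0, with media and compound renewed after the DIV 5 and 9 recordings. Network-spike duration was collapsed by area under the curve.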

Assay [11] can be described thus: CCTE_Shafer_MEA_dev_network_spike_duration_std: CCTE's Neural Network Formation Assay for Standard Deviation of Network Spike Duration, Shafer Lab (AID 2284052).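 Further: hits are decreases in network spike duration SD versus DMSO vehicle.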 The gist of the method:
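Network spike duration variability was collapsed across recordings on days 5, 7, 9 and 12 by trapezoidal area-under-curve and fitted downward against DMSO. Cultures were rat cortical neurons on PEI-coated MEA plates, dosed continuously from plating, refed with compound DIV 5/9.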

A short description of assay [12]: CCTE_Shafer_MEA_dev_per_network_spike_spike_number_mean: CCTE's Neural Network Formation Assay for Mean Number of Spikes in a Network Spike, Shafer Lab (AID 2284053). The gist of the method: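 Mean spike count within each network spike, taken in a 0.05 s window at its peak, was recorded on days 5, 7, 9 and 12 and integrated as trapezoidal area under the curve. Rat cortical cultures on MEA plates received continuous compound from day 0, refreshed at medium changes on DIV 5 and 9.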

Assay [13] can be described thus: CCTE_Shafer_MEA_dev_per_network_spike_spike_percent: CCTE's Neural Network Formation Assay for Percent of Spikes in a Network Spike, Shafer Lab (AID 2284054). In a few lines:
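Developing networks of rat cortical neurons are dosed at day 0 and recorded extracellularly four times up to day 12. The endpoint is the area under the curve of percent spikes in network spikes, fitted in the negative direction relative to DMSO.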

Assay [14] can be described thus: CCTE_Shafer_MEA_dev_LDH: CCTE's Lactate Dehydrogenase Assay for Cytotoxicity in the Neural Network Formation Assay, Shafer Lab (AID 2284068; active means hit-call score of the fitted dose curve at least 0.9, where 1 is the maximum;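 further: exposure for twelve days from plating with re-dosing on DIV 5 and 9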). The gist of the method:
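Primary rat cortical neurons were cultured on PEI-coated MEA plates and exposed from plating through day 12, with compound renewed at medium changes on DIV 5 and 9. LDH activity was read spectrophotometrically; loss of signal versus DMSO indicates reduced viability.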

Assay [15] can be described thus: CCTE_Shafer_MEA_dev_AB: CCTE's Alamar Blue Assay for Cytotoxicity in the Neural Network Formation Assay, Shafer Lab (AID 2284083; active means hit-call score of the fitted dose curve at least 0.9, where 1 is the maximum;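 further: resazurin reduction fluorescence as viability of cultured neurons; twelve days of exposure from plating with re-dosing on DIV 5 and 9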). The gist of the method:
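Resazurin fluorescence, relative to DMSO, gauges viability after twelve days of exposure that began at plating of rat cortical neurons (1.5 x 10^5 cells/well, 48-well MEA); treatment renewed with full medium exchange on DIV 5 and 9.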
(Alamar Blue is a resazurin reagent that responds to reducing activity.)

The nature of assay [16]: CCTE_Shafer_MEA_dev_mutual_information_norm: CCTE's Neural Network Formation Assay for Mutual Information Normalization, Shafer Lab (AID 2284091). In a few lines:
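Exposure of primary rat cortical neurons began at plating and ran to DIV 12, with full media and treatment renewal after DIV 5 and 9 recordings. Mutual information AUC (DIV 5–12) was analysed for loss versus DMSO.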

Assay [17] is described as follows: CCTE_Shafer_MEA_dev_correlation_coefficient_mean: CCTE's Neural Network Formation Assay for Mean Correlation Coefficient, Shafer Lab (AID 2284093).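 Further: well mean pairwise spike train correlation integrated as AUC over recording days 5 to 12; potency fitted for loss of correlation relative to DMSO vehicle wells.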 In a few lines:
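Primary rat cortical neurons on PEI-coated 48-well MEA plates (16 electrodes/well) were exposed from plating day 0 through DIV12, with compound renewed at DIV5 and 9. Pairwise spike correlations were averaged per well; trapezoidal AUC across DIV5, 7, 9, 12.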

A short description of assay [18]: UKN2_HCS_IMR90_neural_migration: University of Konstanz (UKN) Leist Lab Neural Crest Cell Migration Assay in human induced IMR90 Pluripotent Stem Cells (UKN2) (AID 2284204). The note with it: actives raise or lower the signal. The gist of the method:
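Using a 96-well stopper format with PLO/laminin/fibronectin coating, neural crest cells from iPSC migrate in cytokine-supplemented N2-S medium; after 24 h, chemicals are applied for a further 24 h, then cells are imaged after dye staining.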

Assay [19] can be described thus: IUF_NPC1b_proliferation_BrdU_72hr: Leibniz Research Institute for Environmental Medicine (IUF) 72-hour Neural Progenitor Cell Bromodeoxyuridine (BrdU) Proliferation Assay (NPC1b) (AID 2284207). The gist of the method: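 Neural progenitor spheres of human fetal origin are treated for three days; BrdU added for the last 16 h is quantified by luminescence ELISA, with DMSO as baseline and EGF/FGF omission as positive control.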

The nature of assay [20]: IUF_NPC1a_proliferation_area_72hr: Leibniz Research Institute for Environmental Medicine (IUF) 72-hour Neural Progenitor Cell Proliferation Area Assay (NPC1a) (AID 2284208). The gist of the method:
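Single 0.25–0.35 mm human fetal neural progenitor spheres in proliferation medium with EGF and FGF, exposed 72 h from plating without renewal at 37C, pH 7.2-7.6. Sphere area growth measured by automated phase-contrast imaging, relative to DMSO.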

Assay [21] can be described thus: CCTE_Mundy_HCI_Cortical_Synap_Neur_Matur_NeuriteSpotCountPerNeuriteLength: CCTE's Synaptogenesis and Neurite Maturation Assay in rat cortical cells for Neurite Spot Count per Neurite Length, Mundy Lab (AID 2284210). The gist of the method:
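Neurite-associated synapse density (synaptophysin puncta per unit neurite length) is measured by fluorescence high-content imaging in rat cortical cultures treated from DIV 7 and fixed at DIV 12, with DMSO as negative control.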

Assay [22] can be described thus: CCTE_Mundy_HCI_Cortical_NOG_NeuriteCount: CCTE's Neurite Outgrowth Assay in rat cortical cells for Neurite Count, Mundy Lab (AID 2284212).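 Further: cells fixed about two days after chemical exposure began.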 In a few lines: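 Rat cortical primary cells; compound added 2 h post-plating, 1/10 dilution of working solution. Anti-betaIII-tubulin/AF488 ICC; ArrayScan neurite count vs DMSO.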
The nature of assay [23]: CCTE_Mundy_HCI_Cortical_NOG_NeuriteLength: CCTE's Neurite Outgrowth Assay in rat cortical cells for Neurite Length, Mundy Lab (AID 2284213).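 Further: neurites imaged about 48 to 50 h after chemical exposure began.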 In a few lines:
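First, rat primary cortical cells were plated and, 2 h later, given test chemical as a 1/10 dilution. Finally, βIII-tubulin immunostaining enabled automated imaging of neurite length.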

Inconclusive results are not listed. Activity calls are given as the source filed them. How the source made its calls, unless noted: active means hit-call score of the fitted dose curve at least 0.9, where 1 is the maximum; inactive means score below 0.9.

For the compound `Cn1nc(C(F)(F)F)c(CS(=O)(=O)C2=NOC(C)(C)C2)c1OC(F)F`, the AC50 in assay [1] is 91.6 µM (active); in assay [2] it was 80.9 µM (active); in [3], 73.6 µM (active); in assay [5] it was 26.3 µM (active); in [10] it was 31.2 µM (active); in [12], 50 µM (active). The AC50 in [14] was 80.6 µM (active); in assay [15] it was 68.9 µM (active); in [17] it was 32.7 µM (active); in assay [20], 22.1 µM (active); in [22], 84.9 µM (active); in [23] it was 66.8 µM (active). Also, the compound was classed as inactive in [4], in assay [6], in assay [7], in assay [8], in assay [9] and in assay [11]. Also, the result in assay [13], in assay [16], in assay [18], in assay [19] and in assay [21] was inactive.

Broadly, the AC50 is the midpoint of the concentration-response curve, whichever way the signal moves.
